Experimental data published in PubChem BioAssay (NCATS).
Inconclusive results are not listed. A call without a number means that no potency is given here. Active and inactive are the calls of the source. The call rests on the fitted dose curve; in most records, active means well fitted curve in the direction sought with a large enough effect; inconclusive means small, poorly fitted or top-dose-only effect, or another doubt; inactive means no such curve, though single readings can be large; an effect the other way counts as inactive or inconclusive.

Columns and labels:
[1] = biological target: Aldehyde dehydrogenase, mitochondrial (Homo sapiens) (UniProt P05091); assay: qHTS for Inhibitors of the Aldehyde Dehydrogenase Family (ALDH2) Primary screen (AID 2061308); further: nearly all actives have a fitted effect of over 55% in size
[2] = biological target: Retinaldehyde dehydrogenase 3 (Homo sapiens) (UniProt P47895); assay: qHTS for Inhibitors of the Aldehyde Dehydrogenase Family (ALDH1A3) Primary screen (AID 2061315)

Structure (SMILES) | Potency [1] | Potency [2]
C=Cc1cc(F)c(S(=O)(=O)N2CCN(S(=O)(=O)c3ccc4c(c3)OCCO4)CC2)cc1F | inactive | inactive
COC(=O)[C@H](O)[C@H]1C(C)(C)[C@H](OC(C)=O)[C@@]2(O)C(=O)[C@]1(C)C1CC[C@]3(C)C(CC(=O)O[C@H]3c3ccoc3)[C@]13O[C@@H]32 (some centres not stated) | inactive | inactive
CC1(C)CCC(C)(C)c2cc([S+](=O)([O-])N3CCN([S+](=O)([O-])c4c(F)cccc4F)CC3)ccc21 | inactive | inactive
Cc1cc(C)n2ncc(C(=O)N3CCCC3)c2n1 | inactive | inactive
Cc1ccc(NS(=O)(=O)c2ccc(N3CCCC3=O)cc2)cc1C | inactive | inactive
CC1CCC/C=C/C(=O)c2c(O)cc(O)cc2CC(=O)O1 (configuration not stated) | inactive | inactive
CC(C)(C)OC(=O)CC(=O)NNC(=O)c1cc2ccccc2[nH]1 | inactive | inactive
Cn1nnnc1Sc1ncnc2scc(-c3cccc(C(F)(F)F)c3)c12 | inactive | inactive
CCCn1c(C)nc2c(N(CCN(C)C)Cc3ccccc3)nc(C)nc21 | inactive | inactive
FC(F)(F)c1cccc(-c2ccc(CNc3nc(-c4ccccc4C(F)(F)F)nc4ccccc34)cc2)c1 | inactive | inactive
Cn1nnnc1Sc1ncnc2scc(-c3ccccc3C#N)c12 | inactive | inactive
COc1ccccc1-c1ccc(=O)n(CC(=O)NCCc2ccccc2)n1 | inactive | inactive
CNCC(=O)Nc1ccc(Cl)cc1C(=O)c1ccc[nH]1 | inactive | inactive
Cc1cc(C)n2ncc(C(=O)NC3CCCCC3)c2n1 | inactive | inactive
O=C1CCCC2=C1C(c1ccccc1Br)N=C(Nc1nc3ccccc3o1)N2 (configuration not stated) | inactive | inactive
O=C(O)c1ccc(-c2noc(-c3cccc(C(F)(F)F)c3)n2)cc1 | inactive | inactive
CCOC(=O)C1CCN(C(=O)C(C)(C)NC(=O)Nc2cccc(C(=O)OC)c2)CC1 | inactive | inactive
COc1cc(OC)c(C(CC(=O)N2CC(C)CC(C)C2)c2ccc3c(c2)OCO3)c(OCC(N)=O)c1 (configuration not stated) | inactive | inactive

Structure (SMILES) | Potency [1] | Potency [2]
Cc1cc(Nc2c(Nc3nnc(-c4ccncc4)s3)c(=O)c2=O)ccc1Cl | inactive | inactive
Cc1ccc(NS(=O)(=O)c2cccc(F)c2)cc1C | inactive | inactive
Cc1cc(-c2nnc3n2CCCCC3)c(C)n1-c1ccncc1 | inactive | inactive
O=C(Nc1ccc(S(=O)(=O)Nc2nccs2)cc1)[C@@H]1CC[C@H](C(=O)c2ccccc2)C1 | inactive | inactive
Cc1cc(C)nc(NC(=S)N2CCN(c3ncnc4ccccc34)CC2)c1 | inactive | inactive
COc1ccc(NC(=O)c2cc(-c3ccc(C)c(C)c3)nc3ccccc23)cc1 | inactive | inactive
Cc1cc(C)nc(NC(=S)N2CC3CN(c4ccc(Cl)cc4C(F)(F)F)CC3C2)c1 (configuration not stated) | inactive | inactive
O=[S+]([O-])(c1ccc2ncsc2c1)N1CCN([S+](=O)([O-])c2c(F)cccc2F)CC1 | inactive | inactive
C=C(C)C(=O)O[C@H]1/C(C=O)=C\CC/C(CO)=C/[C@H]2OC(=O)C(=C)[C@@H]2[C@@H]1OC | inactive | inactive
Cc1cc(-c2nnc3n2CCCCC3)c(C)n1-c1cccc(Cl)c1 | inactive | inactive
COc1ccc(NC(=O)c2cccnc2C)cc1S(=O)(=O)Nc1ccc(Br)cc1 | inactive | inactive
CC(=O)Nc1sc2c(c1C#N)CCN(C(C)C)C2 | inactive | inactive
Fc1ccccc1-c1nc(NCc2ccc(-c3cccnc3)cc2)c2ccccc2n1 | inactive | inactive
Cc1ccc(S(=O)(=O)Nc2cnccc2C(=O)Nc2nc(-c3nc4ccccc4s3)cs2)cc1 | inactive | inactive
Cc1cn([C@H]2C[C@H](N[S+](=O)([O-])Cc3cc(Cl)cc(Cl)c3)[C@@H](CO)O2)c(=O)[nH]c1=O | inactive | inactive
O=C1c2ccccc2C(=O)N1c1ccncc1 | inactive | inactive
O=C(COC(=O)CNC(=O)c1ccccc1Cl)Nc1ccccc1Cl | inactive | inactive
O=C(Nc1ccc([S+](=O)([O-])Nc2nccs2)cc1)c1ncn[nH]1 | inactive | inactive
